We go through 9 molecules from PubChem BioAssay (NCI).

Holding throughout (assay): NCI-60 one-dose screen, 48 h (100 = growth as untreated, 0 = no growth, -100 = all killed)
One assay has as its system HT29 colon. To be noted: 10 µM unless noted.
Another assay deals with SNB-75 CNS. The conditions noted are these: 10 µM.
In the next assay the test system is SNB-19 CNS. To be noted: 10 µM unless noted.
For the next assay, the system named is U251 CNS. The conditions noted are these: 10 µM unless noted.
For another assay, the system named is PC-3 prostate. The conditions noted are these: 10 µM unless noted.
For a further assay, the system named is SK-MEL-5 melanoma. To be noted: 10 µM unless noted.
A further assay concerns UACC-62 melanoma. To be noted: 10 µM unless noted.
The subject of another assay is LOX IMVI melanoma. The conditions noted are these: 10 µM unless noted.
The next assay has as its system SK-MEL-28 melanoma. To be noted: 10 µM unless noted.
For the next assay, the system named is SK-MEL-2 melanoma. The conditions noted are these: 10 µM unless noted.
For another assay, the system named is SN12C renal. The conditions noted are these: 10 µM unless noted.
The subject of another assay is UO-31 renal. To be noted: 10 µM unless noted.
The test system of another assay is TK-10 renal. The conditions noted are these: 10 µM unless noted.
For the next assay, the system named is CAKI-1 renal. To be noted: 10 µM unless noted.
Another assay deals with A498 renal. To be noted: 10 µM unless noted.
The next assay relates to CCRF-CEM leukemia. The conditions noted are these: 10 µM unless noted.
The next assay concerns MOLT-4 leukemia. To be noted: 10 µM unless noted.
The test system of a further assay is HCT-15 colon. To be noted: 10 µM unless noted.
The test system of the next assay is EKVX NSCLC. The conditions noted are these: 10 µM unless noted.
A further assay deals with ACHN renal. The conditions noted are these: 10 µM unless noted.

Structures are written as SMILES. The panel holds about 83,000 compounds, 20% with a hit somewhere; the sample as a whole holds those more often.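 Single-dose data. Exposure time 48 hours. Values below 10 considered active.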 Values without a mark were called inactive. Calls of active or inactive are those of the source.

`O=C(/C=C/c1cc(-c2ccc3c(c2)OCO3)n[nH]1)c1ccc2c(c1)OCO2`: the growth was 100% with HT29 colon; 101% in the assay on SNB-75 CNS; 72% in the assay on SNB-19 CNS; 75.7% in the assay with U251 CNS; 74.6% with PC-3 prostate; 98% in the assay with SK-MEL-5 melanoma. Also, the growth is 97.4% in the assay on UACC-62 melanoma; 87.6% with LOX IMVI melanoma; 109% with SK-MEL-28 melanoma; 96.6% in the assay with SK-MEL-2 melanoma; 88.9% in the assay with SN12C renal; 74.5% in the assay with UO-31 renal. The growth is 106% in the assay with TK-10 renal; 95.1% in the assay on CAKI-1 renal; 93.3% in the assay with A498 renal; 72.9% in the assay on CCRF-CEM leukemia; 83.4% in the assay on MOLT-4 leukemia.
For the molecule `Nc1nc(-c2ccccc2)c(CCCOc2ccc(NC(=O)CBr)cc2)c(=O)[nH]1`, the growth in the assay on HCT-15 colon is 101%; in the assay on U251 CNS it was 86.4%; in the assay with PC-3 prostate it was 107%; with SK-MEL-5 melanoma, 92.9%; in the assay on UACC-62 melanoma it was 90.3%; in the assay on LOX IMVI melanoma it was 20.3%. Further, the growth was 104% with SK-MEL-28 melanoma; 101% in the assay on SK-MEL-2 melanoma; 117% in the assay on EKVX NSCLC; 91.5% in the assay with SN12C renal; 71% in the assay with UO-31 renal; 102% with TK-10 renal. The growth in the assay with ACHN renal is 96.2%; in the assay on CAKI-1 renal it was 106%; in the assay with A498 renal it was 103%; in the assay on CCRF-CEM leukemia it was 29.1%; with MOLT-4 leukemia, 96.1%.
`C=C1C(=O)O[C@H]2[C@H]1CC/C(Cn1cc(CNC(=O)/C=C/c3c[nH]c4ccccc34)nn1)=C\CC[C@@]1(C)O[C@@H]21`: the growth in the assay with HT29 colon is 92.4%; in the assay with SNB-19 CNS, 91.5%; with U251 CNS, 94.3%; in the assay on PC-3 prostate it was 95.3%; in the assay with SK-MEL-5 melanoma, 83.8%; with UACC-62 melanoma it was 87.6%. Further, the growth in the assay on LOX IMVI melanoma was 67.3%; in the assay with SK-MEL-28 melanoma it was 91.7%; in the assay with SK-MEL-2 melanoma, 90.9%; in the assay on EKVX NSCLC, 99.5%; in the assay with SN12C renal it was 88.4%; in the assay on UO-31 renal it was 92.6%. Also, the growth in the assay with TK-10 renal is 123%; in the assay on ACHN renal, 94%; in the assay on CAKI-1 renal, 88.9%; in the assay on A498 renal, 98.9%; in the assay on CCRF-CEM leukemia, 1.25% (active); in the assay on MOLT-4 leukemia it was 89.5%.
With `Cn1c2ccc(Br)cc2c2c3c(c4c5ccccc5[nH]c4c21)C(=O)N(O)C3=O`, the growth was -76.4% (active) in the assay with HT29 colon; -86.9% (active) in the assay on SNB-75 CNS; -71% (active) in the assay on U251 CNS; -43.9% (active) in the assay with PC-3 prostate; -97.8% (active) with SK-MEL-5 melanoma; -72.3% (active) in the assay with UACC-62 melanoma. Besides, the growth with LOX IMVI melanoma was -80.9% (active); with SK-MEL-28 melanoma it was -79.3% (active); with SK-MEL-2 melanoma it was -74.4% (active); with SN12C renal it was -71.9% (active); in the assay on UO-31 renal, -95.4% (active); with TK-10 renal, -72.2% (active). In addition, the growth in the assay on ACHN renal is -66.3% (active); with A498 renal, -43.7% (active); in the assay with CCRF-CEM leukemia, -16% (active); with MOLT-4 leukemia, -28% (active).
As to `CC(C)NCCCNC1=C(Cl)C(=O)c2ccccc2C1=O`, the growth in the assay on HT29 colon is 83.1%; in the assay on SNB-19 CNS it was 106%; with U251 CNS, 52.9%; in the assay with PC-3 prostate it was 57.5%; with SK-MEL-5 melanoma, 44.3%; in the assay with UACC-62 melanoma, 92.7%. Besides, the growth in the assay on LOX IMVI melanoma is 25.9%; in the assay with SK-MEL-28 melanoma, 112%; with SK-MEL-2 melanoma, 125%; in the assay with EKVX NSCLC, 80.4%; with SN12C renal, 91.7%; in the assay with UO-31 renal it was 81.9%. The growth is 114% with TK-10 renal; 81.1% in the assay with ACHN renal; 66.7% in the assay on CAKI-1 renal; 88.1% in the assay with A498 renal; 76.6% in the assay on CCRF-CEM leukemia; -45.8% (active) with MOLT-4 leukemia.
`CCOC(=O)c1ccc2c(c1)c1c(C)c3cccnc3c(C)c1n2C`: the growth is 47.4% with HT29 colon; 68% in the assay on SNB-75 CNS; 56.4% in the assay on SNB-19 CNS; 48.1% with U251 CNS; 58.3% in the assay with PC-3 prostate; 69.9% in the assay with SK-MEL-5 melanoma. The growth in the assay on UACC-62 melanoma was 49.2%; in the assay on LOX IMVI melanoma it was 22.9%; in the assay with SK-MEL-28 melanoma it was 85.3%; with SK-MEL-2 melanoma, 96%; with SN12C renal, 33.8%; with UO-31 renal it was 32%. Further, the growth with TK-10 renal was 87.8%; with ACHN renal it was 29.8%; with CAKI-1 renal, 30.9%; in the assay on A498 renal it was 83.4%; with CCRF-CEM leukemia it was 47.9%; with MOLT-4 leukemia, 21.4%.
Take `COc1cc2c(cc1OCCCCCn1c3ccccc3c3ccccc31)N=C[C@@H]1CCCN1C2=O`: the growth in the assay with HT29 colon is -45.8% (active); in the assay with SNB-75 CNS it was -11.3% (active); in the assay with SNB-19 CNS it was -49.9% (active); in the assay on U251 CNS, -58% (active); with PC-3 prostate it was -41.8% (active); with SK-MEL-5 melanoma, -100% (active). In addition, the growth in the assay on UACC-62 melanoma is -90.3% (active); in the assay on LOX IMVI melanoma, -64.8% (active); with SK-MEL-28 melanoma it was -78.8% (active); with SK-MEL-2 melanoma it was -65.7% (active); with EKVX NSCLC it was 46.6%; in the assay with SN12C renal, -54.8% (active). Further, the growth in the assay on UO-31 renal was -75.8% (active); with TK-10 renal it was -37.8% (active); in the assay on ACHN renal, -63% (active); with CAKI-1 renal, 38.3%; with A498 renal, -51.8% (active); in the assay on CCRF-CEM leukemia, -0.543% (active).
In the case of `Cc1cc(C(C)(C)C)ccc1S`, the growth in the assay on HT29 colon was 97.5%; in the assay with SNB-75 CNS, 91.4%; in the assay on SNB-19 CNS, 105%; with U251 CNS it was 109%; with PC-3 prostate, 85.6%; with SK-MEL-5 melanoma it was 111%. Moreover, the growth in the assay on UACC-62 melanoma is 98.6%; with LOX IMVI melanoma, 103%; in the assay on SK-MEL-28 melanoma, 104%; in the assay with SK-MEL-2 melanoma it was 93.4%; in the assay with EKVX NSCLC, 123%; in the assay with SN12C renal it was 100%. In addition, the growth in the assay with UO-31 renal is 90.3%; in the assay with TK-10 renal it was 107%; in the assay with CAKI-1 renal, 93.1%; in the assay with A498 renal it was 92.8%; in the assay on MOLT-4 leukemia it was 81.3%.
With `Cc1cc(N/N=C/c2nc(-c3ccccc3)oc2C)c2cc(Cl)ccc2n1`, the growth in the assay with HCT-15 colon is -83.3% (active); with PC-3 prostate it was -61.1% (active); in the assay on SK-MEL-5 melanoma it was 20.4%; with UACC-62 melanoma it was 86.3%; in the assay with LOX IMVI melanoma it was -76.8% (active); in the assay with SK-MEL-28 melanoma it was -96.4% (active). Moreover, the growth is 110% in the assay on SK-MEL-2 melanoma; -59.4% (active) in the assay on EKVX NSCLC; -84.9% (active) in the assay on SN12C renal; -99.2% (active) in the assay on UO-31 renal; -76.3% (active) in the assay with TK-10 renal; -80.1% (active) in the assay on ACHN renal. The growth is 14.4% in the assay with CAKI-1 renal, 68.4% with A498 renal, -34.6% (active) in the assay on CCRF-CEM leukemia and -39.2% (active) in the assay on MOLT-4 leukemia.
